Experimental data published in PMC4552634, “A New Set of Chemical Starting Points with Plasmodium falciparum Transmission-Blocking Potential for Antimalarial Drug Discovery” (PLoS ONE, 2015).
Screen size: about 13,000 compounds; about 3,200 (25%) showed an effect of 50% or more. This is one part of the list.

Tested on: P. falciparum stage V gametocytes
Design: BacTiter-Glo ATP luminescence viability of purified stage V gametocytes in 384-well plates, per cent inhibition versus DMSO
Settings: 48 h, 5 µM; inhibitor

Structure (SMILES)	% Inhibition
Cc1cc(C(=O)Nc2ccc(-c3ccccc3)cc2)no1 [TCMDC-124865]	48.28%
O=C(NCc1cccc(C(F)(F)F)c1)[C@@H]1CCCN1C(=O)c1ccc(O)c(-c2ccc(Cl)c(Cl)c2)c1 [TCMDC-140832]	33.81%
CC(C)(C)c1ccc2nc(-c3ccc(/C=C/C(=O)NCc4cccc(C(F)(F)F)c4)cc3)[nH]c2c1 [TCMDC-140458]	-22.76%
Cc1cccc2[nH]c(-c3cccc(-c4ccc(NC(=O)Nc5ccc(Cl)cc5)cc4)c3)nc12 [TCMDC-133177]	12.12%
N#Cc1ccc(N[C@@H](CC2CCCCC2)C(=O)NCc2cc(F)c(F)cc2F)c2ccccc12 [TCMDC-136630]	-9.58%
COc1ccc2nccc([C@@H](O)CN3CCC(NC(=O)/C=C/c4ccc(Cl)c(C(F)(F)F)c4)CC3)c2c1 [TCMDC-141110]	-13.82%
CCOc1ccc(C(=O)Nc2cc(Br)c3c(c2)CNCC3)cc1Br [TCMDC-139729]	61.1%
COc1cccc(C(=O)Nc2ccc(Nc3nc(C)cc(N4CCCCC4)n3)cc2)c1OC [TCMDC-124963]	-19.94%
NC(=O)c1c(Cl)nc2ccccc2c1Cl [TCMDC-131373]	-0.4742%
CC(C)CNCc1ccc(-c2cccc(CN(CCN(C)C)C(=O)CCC3CCCC3)c2)cc1 [TCMDC-140553]	109.4%
COc1cc(CNc2ccc(N3CCCC3)cc2)cc(Cl)c1OC [TCMDC-124518]	100.8%
Nc1c(Cl)cc(C(O)CNCCCCCCOCCc2ccc(CO)s2)cc1Cl (stereo not drawn) [TCMDC-132092]	55.37%
O=C1C2C3SC(c4c3ccc3ccccc43)C2C(=O)N1c1ccccc1 (stereo not drawn) [TCMDC-123946]	-5.395%
Cc1ccc2cc(NCCCCCCCCON3C(N)=NC(N)=NC34CCCCC4)ccc2n1 [TCMDC-140362]	9.593%
CCN(CC)S(=O)(=O)c1ccc(C(C)NC(=O)c2ccccc2COc2ccccc2)cc1 (stereo not drawn) [TCMDC-125332]	39.64%
CCOc1ccc(NC(=O)c2cccc(CN3CCCN(Cc4cccc(O)c4)CC3)c2)cc1 [TCMDC-135987]	-4.859%
OC(CN1CCN(Cc2ccccc2)CC1)Cn1c(-c2ccccc2)c(-c2ccccc2)c2ccccc21 (stereo not drawn) [TCMDC-124021]	9.388%
CCN(CC)CCN(Cc1ccc(-c2ccc(C(F)(F)F)cc2)cc1)C(=O)Cn1c(SCc2ccc(F)cc2)nc(=O)c2sccc21 [TCMDC-140572]	78.9%
CNC(=O)c1cncc(/C=C/c2ccccc2S(N)(=O)=O)c1 [TCMDC-138266]	49.76%
CCCOc1ccc(CCNCCCCNCCc2ccc(OCCC)c3ccccc23)c2ccccc12 [TCMDC-137952]	124.7%
CCCCCCCN(Cc1ccc(OC(C)(C)C(=O)OCC)cc1)C(=O)Cc1ccc(F)cc1F [TCMDC-131920]	13.51%

Structure (SMILES)	% Inhibition
Cc1nn(-c2ccnc3cc(Cl)ccc23)c(C)c1C(=O)NCc1cc(Cl)cc(Cl)c1 [TCMDC-134231]	-2.069%
N#Cc1ccc(C2CCN(CC[C@H](N)Cc3ccc(Cl)s3)CC2)cc1 [TCMDC-132358]	63.71%
Cc1[nH]c(C)c(-c2ccc(Oc3ccc(Cl)cc3)cc2)c(=O)c1Br [TCMDC-137420]	17.1%
Cc1cccc2nc(-c3cccc(-c4ccc(CNCc5cnn(-c6ccccc6)n5)cc4)c3)[nH]c12.O=C(O)C(F)(F)F [TCMDC-132965]	-15.5%
NC1CCN(c2nc(NCCCc3ccc(O)cc3)nc(NCc3ccccc3-c3ccc(C(F)(F)F)cc3)n2)CC1 [TCMDC-133395]	21.49%
CCOC(=O)c1c(NC(NC(=O)c2ccc(C(C)(C)C)cc2)C(Cl)(Cl)Cl)sc2c1CCCC2 (stereo not drawn) [TCMDC-125722]	17.61%
Cc1ccc(Oc2ccccc2NC(=O)CCc2nc3ccccc3c(=O)[nH]2)cc1 [TCMDC-125459]	59.46%
CCOC(=O)c1ccc(NC(=O)c2ccccc2C(=O)O)cc1 [TCMDC-125804]	12.67%
Nc1nc(N)c2c(ccn2Cc2cc3c(cc2Cl)OCO3)n1 [TCMDC-137328]	-14.37%
COc1cccc(NC(=O)Nc2ccc(Nc3nc(C)cc(N4CCCC4)n3)cc2)c1 [TCMDC-124957]	-12.57%
Cc1ccc(C(=O)Nc2cccc(-c3ccc(N4CCN(C)CC4)nn3)c2)cc1[N+](=O)[O-] [TCMDC-124931]	60.61%
COc1ccc(CN2CCN(Cc3cc(Cl)ccc3O)CC2CCO)c(C)c1C (stereo not drawn) [TCMDC-124638]	-22.47%
CCCC1(C)CSc2ccccc2C(c2ccccc2)N1 (stereo not drawn) [TCMDC-137314]	11.78%
CC(C)CN1C(=O)c2ccc(C(=O)Nc3nccs3)cc2C1=O [TCMDC-125773]	-2.752%
CNCCNCc1cccc(-c2ccc(-c3nc4ccccc4[nH]3)s2)c1 [TCMDC-132823]	28.05%
Cc1ccc(C(=O)Nc2ccc(F)c(F)c2F)cc1S(=O)(=O)N1CCCCC1 [TCMDC-124324]	19.7%
O=C(Nc1ccc(N2CCCCC2)c(Cl)c1)c1ccco1 [TCMDC-124392]	30.55%
COc1ccc(CN(C)CC(O)COc2ccc(NC(=O)c3cccc4c(=O)c5cccc(OC)c5[nH]c34)cc2)cc1OC (stereo not drawn) [TCMDC-131851]	12.51%
COc1cc(CNCCCNc2nc3ccsc3c(=O)[nH]2)c2[nH]cc(Cl)c2c1 [TCMDC-140349]	-35.52%
CC(C)Cc1nc(N2CCOCC2)c2nnn(Cc3ccccc3)c2n1 [TCMDC-124394]	7.117%
Cc1cccc(/C=C/C(=O)NC2CCC(N3CCC(c4ccccc4C)CC3)CC2)c1 (stereo not drawn) [TCMDC-133528]	-62.92%
